About 83,000 compounds went through this panel and 20% of them were active in at least one assay; those are over-represented in the sample as a whole.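 Single-dose data. Exposure time 48 hours. Values below 10 considered active.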 Unmarked numbers belong to inactive results. Activity calls are given as the source filed them.
Columns and labels:
Assay in all cases: NCI-60 one-dose screen, 48 h (100 = growth as untreated, 0 = no growth, -100 = all killed)
Conditions in all cases: 10 µM unless noted
EKVX NSCLC = test system: EKVX NSCLC
SN12C renal = test system: SN12C renal
UO-31 renal = test system: UO-31 renal
TK-10 renal = test system: TK-10 renal
ACHN renal = test system: ACHN renal
CAKI-1 renal = test system: CAKI-1 renal
A498 renal = test system: A498 renal
CCRF-CEM leukemia = test system: CCRF-CEM leukemia
MOLT-4 leukemia = test system: MOLT-4 leukemia
OVCAR-5 ovarian = test system: OVCAR-5 ovarian
OVCAR-4 ovarian = test system: OVCAR-4 ovarian
SK-OV-3 ovarian = test system: SK-OV-3 ovarian
OVCAR-3 ovarian = test system: OVCAR-3 ovarian
HS 578T breast = test system: HS 578T breast
NCI/ADR-RES ovarian = test system: NCI/ADR-RES ovarian
SK-MEL-2 melanoma = test system: SK-MEL-2 melanoma
SR leukemia = test system: SR leukemia
RPMI-8226 leukemia = test system: RPMI-8226 leukemia
OVCAR-8 ovarian = test system: OVCAR-8 ovarian
IGROV1 ovarian = test system: IGROV1 ovarian

Structure (SMILES)	growth (EKVX NSCLC)	growth (SN12C renal)	growth (UO-31 renal)	growth (TK-10 renal)	growth (ACHN renal)	growth (CAKI-1 renal)	growth (A498 renal)	growth (CCRF-CEM leukemia)	growth (MOLT-4 leukemia)	growth (OVCAR-5 ovarian)	growth (OVCAR-4 ovarian)	growth (SK-OV-3 ovarian)	growth (OVCAR-3 ovarian)	growth (HS 578T breast)	growth (NCI/ADR-RES ovarian)	growth (SK-MEL-2 melanoma)	growth (SR leukemia)	growth (RPMI-8226 leukemia)	growth (OVCAR-8 ovarian)	growth (IGROV1 ovarian)
COc1ccc(N2CCN(CC(=O)N3CCN(c4nnc(-c5ccc(Cl)cc5)c(-c5ccc(Cl)cc5)n4)CC3)CC2)cc1	53.4%	67.7%	21.2%	84.2%	52.3%	147%	38.1%	20.6%	-21.2% (active)	91.6%	55.5%	99.5%	52%	52.9%	61.7%	–	–	–	–	–
COC(=O)[C@H](Cc1cn(C)cn1)NC(=O)[C@H](Cc1ccccc1)NC(=O)Nc1cc(C(F)(F)F)cc(C(F)(F)F)c1	–	-96.1% [100 µM] (active)	-93.4% [100 µM] (active)	-97.9% [100 µM] (active)	-96.3% [100 µM] (active)	–	-90.6% [100 µM] (active)	–	-55% [100 µM] (active)	-94% [100 µM] (active)	-87.1% [100 µM] (active)	-100% [100 µM] (active)	-99.1% [100 µM] (active)	–	4.87% [100 µM] (active)	-94.9% [100 µM] (active)	-39% [100 µM] (active)	-58.8% [100 µM] (active)	-87.9% [100 µM] (active)	-56.3% [100 µM] (active)
N[C@H](CS)C(=O)O	97.7%	107%	92.4%	97.3%	102%	70.4%	117%	90.8%	104%	103%	102%	107%	122%	115%	112%	–	–	101%	–	–
CCCCCc1c(C)[nH]c(/C=C2\N=C(c3ccc[nH]3)C=C2Oc2ccc(Cl)cc2)c1C	–	-7.03% [100 µM] (active)	–	-6.56% [100 µM] (active)	-48% [100 µM] (active)	-22.7% [100 µM] (active)	-49% [100 µM] (active)	–	-23.6% [100 µM] (active)	-3.17% [100 µM] (active)	12.6% [100 µM]	1.44% [100 µM] (active)	-96.2% [100 µM] (active)	3.26% [100 µM] (active)	5.31% [100 µM] (active)	-73.1% [100 µM] (active)	-9.44% [100 µM] (active)	–	-21.5% [100 µM] (active)	13.3% [100 µM]
C1CCC(C(CC2CCCCN2)C2CCCCC2)CC1 (centres undefined)	–	20.8%	11.9%	21.2%	–	5.48% (active)	51.1%	4.88% (active)	–	–	28.8%	-52.3% (active)	-3.79% (active)	57%	14.3%	64.2%	-39.7% (active)	–	–	6.73% (active)
Cc1ccc(-c2c3c(N)nc(-c4ccncc4)nc3nc3c2c(C)nn3-c2ccccc2)cc1	–	26.8%	–	12.3%	53.2%	72.5%	82.7%	–	65.3%	65%	–	-22.1% (active)	–	32.7%	46.6%	-7.11% (active)	3.61% (active)	62.5%	21.9%	71.7%
[N-]=[N+]=NCc1ncc(-c2ccc(C(F)(F)F)cc2)c(NC2CCCCCC2)n1	–	85.2% [50 µM]	–	112% [50 µM]	73.1% [50 µM]	84.3% [50 µM]	82.5% [50 µM]	–	54.7% [50 µM]	90.7% [50 µM]	88.3% [50 µM]	90.1% [50 µM]	61.4% [50 µM]	83.1% [50 µM]	88.4% [50 µM]	78.2% [50 µM]	5.36% [50 µM] (active)	53.3% [50 µM]	70.8% [50 µM]	75.9% [50 µM]
COc1cc2c(cc1OC)C(CC1(O)CCCCC1)N(S(=O)(=O)c1ccc(C)cc1)CC2 (centres undefined)	–	42.3% [100 µM]	–	40.9% [100 µM]	18.5% [100 µM]	22% [100 µM]	0.608% [100 µM] (active)	–	3.12% [100 µM] (active)	76.2% [100 µM]	25.4% [100 µM]	80% [100 µM]	-15.5% [100 µM] (active)	–	34.5% [100 µM]	6.69% [100 µM] (active)	-10.4% [100 µM] (active)	16.7% [100 µM]	26.8% [100 µM]	53.6% [100 µM]
O=C(COc1ccc(/C=C2\Cc3ccccc3C2=O)cc1)c1ccc(Cl)cc1	101%	98.9%	-7.83% (active)	133%	107%	78.2%	108%	95.2%	–	102%	112%	112%	128%	105%	92.6%	–	117%	90.3%	–	–
O=C(/C=C/c1c(-c2ccccc2)[nH]c2ccccc12)S(=O)(=O)c1ccccc1	64.3%	73.6%	31%	121%	71.8%	200%	53.8%	30.2%	20.4%	100%	80.1%	89.5%	68.9%	90.1%	16.4%	–	–	21.4%	–	51.8%
Nc1nc2c(nnn2Cc2ccc(Cl)c(Cl)c2)c(=O)[nH]1	–	89.9%	69.2%	103%	92.4%	–	85.5%	81.2%	93.8%	95.5%	112%	97.4%	106%	–	105%	90.1%	92%	–	98.5%	100%
COc1cc(OC)c2c(c1Cl)O[C@]1(C2=O)C(OCc2ccccc2)=CC(=O)C[C@H]1C	–	13.3%	–	15.9%	6.86% (active)	10.9%	-0.948% (active)	10.4%	14.1%	17.2%	39.2%	10.2%	-23.5% (active)	18.7%	7.55% (active)	2.04% (active)	7.41% (active)	-4.76% (active)	–	3.14% (active)
COc1cc(C(=O)/C=C/c2cccc(Nc3ccnc4cc(Cl)ccc34)c2)cc(OC)c1OC	16.8%	-1.72% (active)	-87.9% (active)	-39.5% (active)	-68.7% (active)	–	78.6%	2.7% (active)	-6.64% (active)	-35.8% (active)	-39.5% (active)	20.3%	-51.4% (active)	–	12.2%	–	-18.7% (active)	-15.9% (active)	–	-54% (active)
Clc1ccc(C2=NN(c3ccc(Cl)cc3)C(c3cccc(Nc4ccnc5cc(Cl)ccc45)c3)C2)cc1 (centres undefined)	74.3%	77.7%	50.7%	95.2%	88.7%	–	89.3%	88.5%	–	93.5%	73%	60.7%	85.8%	–	74.1%	–	77%	71.7%	80.4%	75.4%
Cc1sc2nc(N3CCCCC3)[nH]c(=O)c2c1C	94.3%	99.2%	96%	106%	103%	–	95%	93.7%	88.8%	108%	100%	92.3%	113%	–	96.5%	–	97%	106%	96.5%	107%
COc1ccc(C2=NN(C=O)C(c3cccc(Nc4ccnc5cc(Cl)ccc45)c3)C2)cc1 (centres undefined)	36.1%	36.1%	31.2%	37.1%	35.9%	–	27.4%	17.1%	–	51.5%	40.1%	20.6%	–	–	10.8%	–	12.6%	23.2%	17%	44.1%
O=CN1N=C(c2ccc(Cl)cc2)CC1c1cccc(Nc2ccnc3cc(Cl)ccc23)c1 (centres undefined)	30.3%	34.5%	19.5%	23%	31.5%	–	9.76% (active)	13.6%	4.5% (active)	34.6%	29.2%	19.2%	16.3%	–	2.47% (active)	–	1.88% (active)	13.4%	12.6%	34.4%
O=C(/C=C/c1ccc(C(F)(F)F)cc1)c1ccc(Nc2nc(NCCO)nc(NCCO)n2)cc1	79.5%	65.7%	44.2%	54.8%	83.7%	–	82.1%	7.48% (active)	34.5%	64.3%	62.3%	70.7%	25.8%	–	90.1%	–	-2.01% (active)	1.43% (active)	21.7%	72.5%

From PubChem BioAssay (NCI)
